# Data reported in PubChem BioAssay (NCI).
# The panel holds about 83,000 compounds, 20% with a hit somewhere; the sample as a whole holds those more often.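 Treatment: one concentration, 48 hours, 96-well format. Scoring: percent growth, with anything below 10 considered active.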 Unmarked numbers belong to inactive results. Active and inactive are the calls of the source.
# Key:
# Test in all cases: NCI-60 one-dose screen, 48 h (100 = growth as untreated, 0 = no growth, -100 = all killed)
# Conditions in all cases: 10 µM unless noted
# BT-549 breast = test system: BT-549 breast
# MDA-MB-435 melanoma = test system: MDA-MB-435 melanoma
# SW-620 colon = test system: SW-620 colon
# MCF7 breast = test system: MCF7 breast
# HCT-116 colon = test system: HCT-116 colon
# HCC-2998 colon = test system: HCC-2998 colon
# KM12 colon = test system: KM12 colon
Structure (SMILES),growth (BT-549 breast),growth (MDA-MB-435 melanoma),growth (SW-620 colon),growth (MCF7 breast),growth (HCT-116 colon),growth (HCC-2998 colon),growth (KM12 colon)
COc1ccc2nc(NC(=O)c3cc(-c4ccc(F)cc4)n4nc(-c5ccccc5)cc4n3)sc2c1,53.5%,96.2%,94.7%,86.8%,61.5%,98.6%,74.1%
O=C(/C=C/c1cccnc1)NCCCCC1CCCN(C(=O)c2ccccc2)C1 (stereo unspecified),73.7%,7.35% (active),25.5%,54.4%,7.85% (active),46.6%,43.9%
CCN(CC)c1ccc(N=Nc2cc(Cl)ccc2Cl)c(NC(=O)CCC(=O)O)c1,120%,115%,105%,93.2%,99.7%,107%,101%
Clc1ncn[nH]1,105%,96.9%,111%,90.3%,108%,89.8%,101%
CSc1ncc2ncn(C3OC(CO)C(O)C3O)c2n1 (stereo unspecified),118%,104%,96.5%,122%,102%,124%,113%
Cc1nn(-c2ccc(Cl)cc2)c2nc3c(nc12)c(=O)oc1ccccc13,89.8%,106%,104%,99.1%,105%,98.2%,112%
O=C(Nc1ccccc1Cl)c1cnc2ccc(C3CCNCC3)cn12,97.8%,86%,96.6%,83.6%,58.2%,123%,110%
COc1cc(C2CC(=O)Nc3c2cc(Br)c2ccccc32)cc(Br)c1OC (stereo unspecified),60.7%,-29.6% (active),17.6%,17.3%,-5.31% (active),90.9%,6.63% (active)
CCOC(=O)c1c(C)c(C(=O)OCC)n(C)c1C,91.5%,101%,94.5%,127%,97.9%,110%,112%
COC(=O)CCC1=C(C)/C(=C/c2[nH]c(-c3ccc[nH]3)cc2OC)N=C1C,14.3%,-13.5% (active),8.99% (active),1.82% (active),-61.8% (active),9.8% (active),5.49% (active)
CSc1ccc2c(c1)N(CCC1CCCCN1C)c1ccccc1S2 (stereo unspecified),67.9%,42.6%,75.6%,5.18% (active),42.3%,34.4%,45%
O=C1/C(=C/c2ccc([N+](=O)[O-])s2)Oc2ccc(Br)cc21,-46.2% (active),-69.5% (active),-63.5% (active),-25.2% (active),-71.5% (active),-79.9% (active),-51.3% (active)
CN(C)c1cccc2c(S(=O)(=O)N[C@H]3CC[C@H]4[C@@H]5CCc6cc(O)ccc6[C@H]5CC[C@]34C)cccc12,35.9%,-46.4% (active),24.8%,12.9%,13.1%,60.6%,18.5%
CN=C(NC)N/N=C(C)\C=N\NC(=NC)NC,110%,104%,99.5%,104%,105%,110%,104%
O=C(CCc1nnc2sc(Cc3ccccc3Cl)nn12)c1nc2ccccc2[nH]1,96.7%,101%,98.8%,71.6%,85.1%,102%,95.8%
O=C(/C=C/c1cc2ccccc2[nH]c1=O)c1ccc(Cl)cc1,29.4%,8.38% (active),-19.9% (active),15.2%,2.8% (active),10.2%,-1.06% (active)
COc1cc(C2C=C(c3ccc(C)cc3)Nc3nc(SC)[nH]c(=O)c32)ccc1Oc1ccnc2cc(Cl)ccc12 (stereo unspecified),87.9%,55.3%,93.3%,56.9%,64.5%,95.9%,60.5%
COc1ccc(-n2nc3c(c2-c2ccc(OC)c(OC)c2)-c2oncc2CC3)cc1,77.5%,78.6%,99%,80.8%,87.9%,104%,77.7%
